One may read the AC50 as the concentration at which the activity in the assay is half-maximal.

We go through 38 compounds from PubChem BioAssay (EPA / NIEHS).

The structures appear in SMILES notation. The source made the active and inactive calls. How the source made its calls: active means hit-call score of the fitted dose curve at least 0.9, where 1 is the maximum; inactive means score below 0.9.

The experiment can be described thus: ATG_GATA_CIS: Attagene CIS-FACTORIAL HepG2 Assay for human GATA Binding Protein (AID 2282944). Conditions: HepG2 GATA cis-element reporter, Attagene multiplex mRNA; actives raise or lower the signal. Put shortly: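 Cells: HepG2, transiently transfected with cis-regulated reporter transcription units. Exposure: 24 h. Detection: RT-PCR plus capillary electrophoresis of FAM-labeled fragments. Analysis: bidirectional, DMSO as baseline.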
On to `CCC(Cc1c(I)cc(I)c(N)c1I)C(=O)O` (stereo not drawn), for which the compound was called inactive.
On the same count and under the same terms, next, `C=C(C)CCCC`: “inactive”; `OCC(F)(F)C(F)(F)C(F)(F)C(F)(F)C(F)(F)C(F)(F)CO`: “inactive”.
Regarding `C[C@]12CC[C@H]3C(=CCc4cc(O)ccc43)[C@@H]1CCC2=O`, the compound was classed as inactive.
Turning to `Oc1ccc(C2(c3ccc(O)c(C4CCCCC4)c3)CCCCC2)cc1C1CCCCC1`, the AC50 was 8.81 µM (active).
Consider `O=C(O)CCC(F)(F)C(F)(F)C(F)(F)C(F)(F)C(F)(F)C(F)(F)C(F)(F)F`, for which the compound was classed as inactive.
As to `NCC(F)(F)C(F)(F)C(F)(F)C(F)(F)C(F)(F)C(F)(F)F`, the compound was classed as inactive.
For the compound `CC(C)C(=O)OCc1ccccc1`, the result was inactive.
The same measure, in the same setting: next, `CO[Si](C)(CCC(F)(F)C(F)(F)C(F)(F)C(F)(F)C(F)(F)C(F)(F)F)OC`: “inactive”; `CCCCCCCCCc1ccc(OCCO)cc1`: “inactive”; `FC(F)(F)C(F)(F)C(F)(F)C(F)(F)C(F)(F)C(F)(F)C(F)(F)CCI`: “inactive”.
`C[Si](C)O[Si](C)C`: the outcome was inactive.
Still for that read-out and setting: next, `Cc1cnccn1`: “inactive”.
Consider `NCC(F)(F)C(F)(F)C(F)(F)C(F)(F)C(F)(F)C(F)(F)C(F)(F)C(F)(F)F`, for which the call was inactive.
As for `OCC(F)(F)C(F)(F)C(F)(F)CO`, the compound was classed as inactive.
With `CN(C)C(C)(C)CO`, the compound was called inactive.
For the compound `Nc1cc([N+](=O)[O-])cc(Cl)c1O`, the compound was classed as inactive.
With `CCCCCCCCCCCCC[N+](C)(C)Cc1ccccc1`, the call was inactive.
As to `OCCCc1cccnc1`, the outcome was inactive.
The same measure, in the same setting: next, `O=C(Cl)C(F)(F)C(F)(F)C(F)(F)C(F)(F)C(F)(F)C(F)(F)C(F)(F)F`: “inactive”.
Same read-out and setting: next, `Cc1cc(C)c(O)c(C(C)(C)C)c1`: “inactive”; `CCC(=O)OC(C)c1ccccc1` (stereo not drawn): “inactive”; `COc1ccccc1C=O`: “inactive”.
On to `O=c1cccc[nH]1`, for which the compound was called inactive.
On the same count and under the same terms, next, `CCCCCCCCCCCC(=O)Cl`: “inactive”.
Consider `CCN=C1C=CC(=C(c2ccc(N(CC)CC)cc2)c2ccc(N(CC)CC)cc2)c2ccccc21`, for which the result was inactive.
Regarding `NC(=O)C(F)(F)C(F)(F)C(F)(F)F`, the outcome was inactive.
Same read-out and setting: next, `CC(C)CC=C(C=O)c1ccccc1`: “inactive”; `OCC(F)(F)C(F)(F)C(F)(F)C(F)(F)C(F)(F)C(F)(F)C(F)(F)C(F)(F)CO`: “inactive”.
As to `F[Si-2](F)(F)(F)(F)F`, the call was inactive.
`NC(=O)C(F)(F)C(F)(F)C(F)(F)C(F)F`: the compound was called inactive.
As for `O=C(O)C(F)(F)OC(F)(F)C(F)(F)OC(F)(F)C(F)(F)OC(F)(F)F`, the compound was classed as inactive.
On the same count and under the same terms, next, `CCCCC(CC)COC(=O)c1ccc(N(C)C)cc1` (stereo not drawn): “inactive”; `CCCCCCCCCCCCCC[P+](CCCC)(CCCC)CCCC`: “inactive”.
In the case of `C=CCOC(=O)CC(C)C`, the compound was called inactive.
Turning to `O=C=Nc1cccc2c(N=C=O)cccc12`, the compound was classed as inactive.
Regarding `CC(O)C#CC(C)O` (stereo not drawn), the AC50 was 69.2 µM (active).
`CCOCN(C(=O)CS(=O)(=O)O)c1c(C)cccc1CC`: the compound was classed as inactive.
